The supplement of paper PMC10681739
± gives the standard deviation of the averaged measurements. The full ranking holds about 4,100 sequences; the median of “arbitrary fluorescence units” is about 780, and the highest 2% start at about 22,000. For the sample, the highest values were picked, then their nearest neighbours and some sequences at random.

Target: T1, ETS1 (UniProt P14921)
T1 sequence: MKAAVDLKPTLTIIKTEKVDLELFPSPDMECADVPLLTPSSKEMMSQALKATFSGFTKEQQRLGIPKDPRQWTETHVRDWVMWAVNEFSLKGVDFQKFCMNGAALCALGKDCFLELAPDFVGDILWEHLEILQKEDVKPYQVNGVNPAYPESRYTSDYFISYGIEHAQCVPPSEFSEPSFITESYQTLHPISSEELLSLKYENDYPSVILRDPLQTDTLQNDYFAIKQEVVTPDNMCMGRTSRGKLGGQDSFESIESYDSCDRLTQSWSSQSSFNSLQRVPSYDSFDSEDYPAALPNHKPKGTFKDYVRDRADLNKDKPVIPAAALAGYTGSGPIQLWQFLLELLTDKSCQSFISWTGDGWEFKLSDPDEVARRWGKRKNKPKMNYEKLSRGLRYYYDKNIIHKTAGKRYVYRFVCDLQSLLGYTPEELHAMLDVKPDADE
Assay: ETS1 binding intensity (PBM fluorescence), ETS1 alone (arbitrary fluorescence units); higher = stronger binding
Conditions: ETS1 concentration 1 nM; RUNX1 concentration 0 nM
Procedure: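 gcPBM on 36-bp genomic-derived probes (partner site mutated) containing one ETS1 site and no RUNX1 site. Recombinant human ETS1 (1 nM) was incubated alone or with RUNX1 (25 nM) and detected by anti-ETS1 antibody fluorescence. Values are medians over 4 replicate spots (not normalised). The probes sit in constant array flanks that are not printed.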

Row | Sequence | ETS1 binding intensity
1 | CTCTGGGAGGCCGCCGCTTTCCACCGGAAAGAGGGT | 555
2 | TTTCTTCCTGTTTGCATCACCCCAAATCCACTATCA | 16900
3 | CTCTTCCGGCCGCGAGGAGCGCGACAGCGGCCCCTG | 14400
4 | TTTAAGGTTCATGCTGTACTCAGAACATCCTGTTCT | 1150
5 | ACGCGCGCGGGGGAGGTGGCTTCTTCCGGCCGGGCC | 1860
6 | GGGGACCGGAAAGGGAGGGGTGGGCCGTAGGCGCCG | 4430
7 | TGTCTCATTTCCTGTAGGTAACAGGCACCAAAATAG | 26500
8 | CTAAAGGCAGGGACTACAAACACTTCCTGTTTGTGT | 7710
9 | TTGCGCCGGACGCCACTTTCGGTCCCCGTGGACACG | 602
10 | CTGACTTGTTGTAGTCTCTGCCACTTCCTGAGGTGT | 668
11 | GGCTGCGCCGGCTGGGGTGTTCCTCCGACTTCCGGA | 1590
12 | CTTACGGCCTCGCGCCATGGGCAGTATCCGCCGCCA | 328
13 | TGGGGCTCTTCCTGCTTATGTGAGCACAGCACCTTG | 4750
14 | CTCCGCTGTCCCCTGCAGGCACCGAGGGCGGAACCA | 347
15 | CACTTCCTCCTCGGGGGCCTCAGAAAATCACAGGGC | 13200
16 | TTCAGGTGACTTCCGGCCGGACCTCTGAGGACGCGG | 24100 ± 4200
17 | CTGCCTTTCCTGCTAGGGTACAAATCACAGCCTTAG | 1670
18 | AATGAGCCCCAGAACCCTTTTCCTTCCGGCCTGCAC | 1300
19 | CTAGCAGCTTCCGAGGGGGCGGCGGCCGGAGCGAGT | 784
20 | CCTGCTGCTGTCAGCCCTGTCTCTTCCTGTTTCTGC | 1030
21 | GATGGGCTGGGGATGTGGCCTGTTTGCCGCTGGCGA | 361

Row | Sequence | ETS1 binding intensity
22 | TCTAAATCACTTCCTGTTACAGAAACTACAGGCCTG | 26900
23 | CCTGAGCGCCCGGAAGGAAGGCTGGGGTAGGTTGTC | 756
24 | CTCAGCGGCAGCAAGCCCCACCCCGGAAGTCGGCTG | 1590
25 | AAACTACTTCCCCATATCATCTGTAGCTTGCACAAC | 1180
26 | CCAGGAGGGATGGGGAAGTTCACCAGACACTCCATG | 444
27 | ACTTGGCAGTTCCGGGTCCGCGCCCCAGCGCGCCAC | 2630
28 | CTCCTGCTCACAGAAGCTCACTGTTTCCTGTCTAGC | 2690
29 | AGTTTTCCGTCGGGCTCCCAGTGACGCCGAAGAGGT | 2580
30 | CGTTTCCTGTCTGGGACTGCGCCCACGCGATCACGT | 38800
31 | GGTCACGTGTCCACGGGGACCGGAAGTGGCGCCCGG | 14400
32 | TCTGTCGCACATCCGGTGTGAGCTTCGGGGCGGTGG | 22500
33 | GGCCTCGCGGCGTCTCTGCTGCTTCCGCCTTCCCGG | 854
34 | GGCGGGAGAGGAAGCCGGGCGGCCGAAGCTGCCTGT | 811
35 | GTTGCAAAGGCGCCTACAACTACTTCCGCTTCTAGT | 4670
36 | CTTACTATATTAACGCCGGTACACATCCGCCCGACA | 1800
37 | AAATGAGCGGAGGTTGAGCCCTACTTCCGGTGGTGC | 14100
38 | CGTTTCCTGTGGCTGCAGCTCTCCCCACGCACACAC | 23800
39 | GAGCCTGTTGCTTCCGGTTCAGAGCCCACGTGCTGG | 22200
40 | TGCGCCAGCGGGAGGGAGCAGTTCCGGGTACGGTGC | 563
41 | CAAAGTGATGGGGGAAATGGTTGTAGTTTTGGGTGG | 514
42 | GACGGCCGCTTTTGGCGCGGGACTTCCTGCCTGGCC | 3070

Row | Sequence | ETS1 binding intensity
43 | CCGCGTCCTCAGAGGTCCGGCCGGAAGTCACCTGAA | 8340 ± 1500
44 | GGACCGGAAGTTAAGGCGTTCGCGGCGTGTGATAAG | 22900
45 | GTCACTGTCGTATTTACTTTAGCTTCCTGTTCATCC | 1880
46 | TGTTGACTCAGGAAGATGATGGCTGAGGGGGCTGCA | 509
47 | CCGAGCGCACCAGCTCCCGCGCGTGGTTCCGCCGCT | 324
48 | ACGGAGCTGTAGTTTAACGTTTCCGGTTAGTGGCTA | 9670
49 | GCCGCCGTAGATTCGACACAAAACCCGGAAGGACCC | 530
50 | TCCCTCCTTCCGCTCTGGTTTTGGGGTTGCTTGCTG | 6220
51 | CGTCCCCGAAAAGCCGCGGCAGAAACTTCCGGCGGT | 3130
52 | CACTTCCGGGTCGTCAGCTCAGTTCTGCTGTTTCTG | 26000
53 | CAGATTTCCGGCTTCTGAGGAGCTGCCCTACCCCAG | 38200
54 | GGCTGCGACTTCCGGACTGCTCCTGGCCGCTGGGGG | 22900 ± 1200
55 | AGGTACAACACCAGACGGTAGGCCAGGAAATCGCAG | 407
56 | TGCTTCCCGTCCGTGTCGCGGCCCTGGGGTTGGCGG | 8550
57 | GCACTCATTTCCTGTCCCCTGTAGTTTAAAGGTTTT | 19700
58 | GGCCAAGAAATCCACTCAGAGGAAATCACAGGCCTG | 439
59 | AGCACCAGTGTTGTCTCTGCTTCCGGTCCTTATGGT | 7490
60 | CTTAGCACTTGTAGTCAGCCTGCTTCCGGCTGTGGC | 2100
61 | GTGGCTGTCGTTGAACTGACTCTCGGGTTTCCGCTC | 606
62 | AACCTCCGACTTCCGGCCGCGCAGCGGAGGGCTGAG | 32100
63 | GCTCGCAGCCCCAAGAGGTGGCCTTCGGTTCCGGGG | 382

Row | Sequence | ETS1 binding intensity
64 | TGGATAGTGGGACACCTCAACAGGATGTTAGTGAGG | 858
65 | AGGCTCATTTCCTGTTTTCATGTAGTTTAGAGAAAA | 24300
66 | CTCCGCGCAGCCCCAGAGACCCTTGGGAAGTGTGGT | 320
67 | GCCCACGCCGCTGGGAGGTGAGACTGAAGGAAGCAC | 402
68 | CTCGTGTTTTGTAGCTGTGTTCTGTCCGGTCAGTTG | 502 ± 32
69 | GCGCCCCGCTTCCGGGGCCGCCCTAAACGGCGGCCG | 10100
70 | GCCCGGCTTAGCCGCGTCGCGGAAGTCCGCTCTCTG | 397
71 | GTAGCAACAGCAGGCTCACACACCGGAAGTGCTCGC | 9380
72 | GGTCACTTCGGCCCAGAGGCCCGCTCTTCCGCTGAG | 564
73 | GACAAGATTGCAGGTGGCAACCCCATCCGGTTTGTT | 1400
74 | GCGAGCACTTCCGGTGTGTGAGCCTGCTGTTGCTAC | 32800
75 | CTTCCTTCCCTTCCTTCTGCTCCCTCCCAGAGCCGC | 852
76 | GCGGAGGGAAGCGGAAATACTTGCAGTGGGGGCGAC | 3700
77 | TCGCTTCCGGTGTCGGTTACAGACTGGGGTTGCCAT | 30000
78 | AGAAGTGCAGTGGAGGAGGGCCGGAACGGTGACTAT | 393
79 | GGGCCCCTCAGCCCGACCGCCTGACCGGAAGTGCAG | 5030
80 | CTGACGCATTTCCGGCCTTTGGGGTTGATCGGTCAT | 26200
81 | GTCGGAAGTGGCCGTGAGCCCAAGCCGAGGTCCCGG | 1130
